Measured values published in PubChem BioAssay (NCATS).
Results filed as inconclusive are left out. Active and inactive are the calls of the source. Unless noted, calls come from the whole dose curve; as a rule, active = well fitted curve in the direction sought with a large enough effect; inconclusive = small, poorly fitted or top-dose-only effect, or another doubt; inactive = no such curve, though single readings can be large; an effect the other way counts as inactive or inconclusive.

Tests used:
[1] = qHTS for Inhibitors of Plasmodium falciparum (DD2) proliferation (AID 504314);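 note: parasite DNA measured by SYBR Green fluorescence after red cell lysis; plate controls were DMSO vehicle for no effect and artemisinin wells for full effect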
Summary of the method: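 Quantitative HTS growth inhibition: SYBR Green I binding to parasite DNA after 72 h drug exposure of infected erythrocytes (0.3% parasitemia, 2.5% hematocrit). Signals normalized per plate to inhibitor and vehicle wells.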

[2] = qHTS for Inhibitors of Plasmodium falciparum (7G8) proliferation (AID 504316);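 note: 0% = DMSO vehicle and -100% = 0.29 µM artemisinin full kill; nearly all actives have a fitted effect of over 65% in size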
Summary of the method: (§1)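 Erythrocytes infected with P. falciparum line (0.3% parasitemia, 2.5% hematocrit final) incubated with compounds 72 h at 37 °C, 5% CO2; SYBR Green lysis buffer added, fluorescence read next day. Normalized to 0.29 uM artemisinin and DMSO.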

[3] = qHTS for Inhibitors of Plasmodium falciparum (HB3) proliferation (AID 504318);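 note: 0% = DMSO vehicle and -100% = artemisinin control; nearly all actives have a fitted effect of over 60% in size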
Summary of the method: as §1

[4] = qHTS for Inhibitors of Plasmodium falciparum (CP250) proliferation (AID 504320);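 note: plate controls were DMSO vehicle for no effect and 0.29 µM artemisinin control for full effect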
Summary of the method: as §1

[5] = target: Mitogen-activated protein kinase 10 (Mus musculus) (UniProt Q61831); test: JNK3 AlphaScreen Assay (AID 530; active = well fitted curve in either direction with a large enough effect, not every such curve was filed as active;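 note: kinase came from lysate of stimulated human HepG2 cells; signal reports phosphorylation of biotinylated GST-cJun 1-79 at Ser73 with 10 µM ATP; % is set by controls: 0 for no effect and ±100 for the full control effect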)
Summary of the method: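 Compound titrations were preincubated 15 minutes at room temperature with substrate, antibody and pre-activated JNK3-containing HepG2 lysate. Reactions were started with 10 uM ATP and stopped with EDTA-containing bead buffer for AlphaScreen detection.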

[6] = target: Cytochrome P450 2D6 (Homo sapiens) (UniProt P10635); test: qHTS Assay for Inhibitors and Substrates of Cytochrome P450 2D6 (AID 891); note: nearly all actives have a fitted effect of over 60% in size; note: potency is the fitted concentration of half-maximal effect
Summary of the method: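 Human CYP2D6 (5 nM) with 30 uM Luciferin-ME EGE (at Km) in 100 mM KPO4, compound preincubated 10 min, then NADPH regeneration system for 60 min at room temperature. Luciferin read by luminescence; normalized to 1.43 uM quinidine.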

[7] = target: Ubiquitin carboxyl-terminal hydrolase 1 (Homo sapiens) (UniProt O94782); test: Inhibitors of USP1/UAF1: Pilot qHTS (AID 504865);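 note: rhodamine fluorescence freed from ubiquitin-rhodamine substrate followed over time; top concentration of the series differs between compounds; % is set by controls: 0 for no effect and ±100 for the full control effect; nearly all actives have a fitted effect of over 35% in size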
Summary of the method: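 Enzyme-free wells gave the negative control, while test wells held 1nM USP1/UAF1 preincubated with compound for 15 min at room temperature. Ub-Rho at 150nM final started the reaction, and fluorescence at 480/540 nm was recorded kinetically.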

[8] = target: DNA dC->dU-editing enzyme APOBEC-3G (Homo sapiens) (UniProt Q9HC16); test: qHTS for inhibitors of Vif-A3G interactions: Validation (AID 588379); note: 0% is about no effect
Summary of the method: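 HeLa cells stably expressing Vif and A3G-eYFP, 700 cells/well, incubated overnight at 37 deg C, then exposed to compound overnight at 37 deg C. Inhibition of Vif-mediated degradation read as increased yellow fluorescence (Ex 488/Em 500-530) by laser-scanning cytometry.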

[9] = Primary qHTS for small molecule stabilizers of the endoplasmic reticulum resident proteome: Secreted ER Calcium Modulated Protein (SERCaMP) assay (AID 1508630); note: % is set by controls: 0 for no effect and ±100 for the full control effect
Summary of the method: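 GLuc-SERCaMP-expressing SH-SY5Y cells, pretreated 16 h with compound, are challenged with thapsigargin to empty ER calcium stores; after 4 h, coelenterazine is added directly to the medium and luminescence is imaged.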

[10] = AP1 Signaling Pathway (AID 357; active = well fitted curve in either direction with a large enough effect, not every such curve was filed as active;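 note: ME-180 reporter cells stimulated with EGF at its EC50 level; % is set by controls: 0 for no effect and ±100 for the full control effect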)
Summary of the method: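 Beta-lactamase reporter under AP-1 response element, ME-180 background. Stimulus: EC50 EGF. Compound exposure 5 h, 37 °C. Detection: CCF4, 2.5 h RT, 460/530 nm. Values: AC50 from titration.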

[11] = target: Cytochrome P450 1A2 (Homo sapiens) (UniProt P05177); test: p450-cyp1a2 (AID 410; calls by dose curve;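 note: -100% = full effect of reference inhibitor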)
Summary of the method: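 20nM CYP1A2 with 100uM Luciferin-ME (at Km) in 100mM KPO4; compound preincubated 10 min, NADPH regeneration added, 60 min at room temperature. Luciferin quantified by luminescence after detection reagent; normalized to 57 uM furafylline.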

[12] = NFAT Signaling Pathway (AID 444; active = well fitted curve in either direction with a large enough effect, not every such curve was filed as active;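 note: carbachol stimulus at about its EC50 of 1 µM final; % is set by controls: 0 for no effect and ±100 for the full control effect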); details: Jurkat NFAT-bla M1, carbachol, beta-lactamase ratio, 5 h; at 38 µM (top of the series)
Summary of the method: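 Read-out: CCF4 FRET ratio (460 nm/530 nm) after 1 h RT dye loading, used for %activity and AC50 from titration series. Cells: Jurkat NFAT-β-lactamase/M1 line, treated with compound plus 1 uM carbachol for 5 h, 37 °C.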

[13] = target: Glucocorticoid receptor (Homo sapiens) (UniProt P04150); test: GR-GFP Redistribution (AID 450;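 active = compounds whose dose series gives a full or clear partial fitted curve of increased nuclear translocation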; note: potency is the fitted concentration of half-maximal effect); details: U2OS GR-GFP nuclear translocation, laser cytometry, 2 h
[14] = target: Glucocorticoid receptor (Homo sapiens) (UniProt P04150); test: GR-EFC Redistribution (AID 451; calls by dose curve; note: potency is the fitted concentration of half-maximal effect); details: CHO-K1 GR-EFC translocation, beta-gal luminescence, 2 h
Summary of the method: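 Translocation of GR-ED fusion to nuclear EA restores b-gal, read by luminescence after 1 h room-temperature detection. Engineered CHO-K1 biosensor cells, 1,000/well, exposed 2 h at 37 C to titrations up to 46 uM final.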

[15] = target: 3',5'-cyclic-AMP phosphodiesterase 4B (Homo sapiens) (UniProt Q07343); test: qHTS Assay for Inhibitors of PDE-IV (AID 607; active = well fitted activation curve with a large enough effect in the main read-out, with a control signal flat, not every such curve was filed as active; note: % of control where 0% means no effect)
Summary of the method: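 The readout is membrane depolarisation from a cAMP-sensing CNG channel, detected with a potential dye at ex 535/em 590. Cells were HEK293-derived (endogenous PDE-IV) at 1000 cells/well, titrated up to 22.9 uM final.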

[16] = target: Guanine nucleotide-binding protein G(i) subunit alpha-1 (Homo sapiens) (UniProt P63096); test: qHTS Assay for Inhibitors of RGS12 GoLoco Motif Activity (Green Fluorophore) (AID 879);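 note: 0% = labeled peptide with Gαi1 and full inhibition = labeled peptide alone without protein; negative values mean loss of peptide binding seen as reduced polarization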
Summary of the method: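 Fluorescence polarization assay: 50 nM Gαi1 with 10 nM FITC-labeled RGS12 GoLoco peptide in 10 mM Tris pH 7.5, 150 mM NaCl, 0.1 mM GDP, 0.05% NP40, 10 min at room temperature with compound.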

[17] = target: Cytochrome P450 2C9 (Homo sapiens) (UniProt P11712); test: qHTS Assay for Inhibitors and Substrates of Cytochrome P450 2C9 (AID 883); note: % is set by controls: 0 for no effect and ±100 for the full control effect; nearly all actives have a fitted effect of over 60% in size
Summary of the method: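 Inhibition of CYP2C9 is scored as loss of luminescence, with 57uM sulphaphenazole defining 100% inhibition. Substrate Luciferin-H is used at 100uM, equal to its KM; enzyme at 10nM in 25mM KPO4, 60 min at 37C with NADPH regeneration.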

[18] = target: Cytochrome P450 3A4 (Homo sapiens) (UniProt P08684); test: qHTS Assay for Inhibitors and Substrates of Cytochrome P450 3A4 (AID 884); note: % is set by controls: 0 for no effect and ±100 for the full control effect; nearly all actives have a fitted effect of over 50% in size
Summary of the method: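 20 nM human CYP3A4 with 25 uM Luciferin-PPXE (at KM) in 200 mM KPO4, preincubated 10 min with compound; NADPH regeneration started a 60 min RT reaction. Luciferin detected by luminescence, normalized to 57 uM ketoconazole as full inhibition.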

[19] = target: Cytochrome P450 2C19 (Homo sapiens) (UniProt P33261); test: qHTS Assay for Inhibitors and Substrates of Cytochrome P450 2C19 (AID 899); note: % is set by controls: 0 for no effect and ±100 for the full control effect; nearly all actives have a fitted effect of over 60% in size
Summary of the method: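 5nM enzyme + 10uM Luciferin-H EGE (=KM), 50mM KPO4; cpd pin-transferred, 10 min 37C; NADPH regen, 60 min 37C; stopped w/ luciferin detection reagent, 20 min; luminescence. Normalized to 57uM ketoconazole (AC100).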

[20] = qHTS Assay for Identification of Small Molecule Agonists for Thrombopoietin (TPO) Signaling Pathway (AID 917); note: % is set by controls: 0 for no effect and ±100 for the full control effect
Summary of the method: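 IL-3-dependent murine pro-B Ba/F3 cells, stably transfected with human TPO receptor and GpIIb-promoter luciferase, are incubated 24 hrs at 37 C with test compound and 26 pM TPO; luciferase signal is read after 10 min at room temperature.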

[21] = target: Muscarinic acetylcholine receptor M1 (Rattus norvegicus) (UniProt P08482); test: qHTS Assay for Antagonists of Acetylcholine Muscarinic M1 Receptor: Kinetic Measurement of Intracellular Calcium Response (AID 943); note: nearly all actives have a fitted effect of over 75% in size
Summary of the method: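 CHO cells expressing rat M1 receptor, Fluo-4 loaded, preincubated 10 min with compound, then stimulated with EC80 carbachol (100 nM final). Kinetic calcium fluorescence over 4 min; response taken as peak over basal signal.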

[22] = target: Muscarinic acetylcholine receptor M1 (Rattus norvegicus) (UniProt P08482); test: qHTS Assay for Antagonists of Acetylcholine Muscarinic M1 Receptor: Measurement of IP-One Response (AID 944); note: nearly all actives have a fitted effect of over 75% in size
Summary of the method: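 CHO cells stably expressing rat M1, pretreated 10 min with compound, then stimulated 30 min with carbachol at EC80 (200 nM) in LiCl-containing buffer pH 7.4; IP1 accumulation read by HTRF competition (665/620 nm).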

[23] = target: Pyruvate kinase (Leishmania mexicana) (UniProt Q27686); test: qHTS Validation Assay for Inhibitors of Leishmania Mexicana Pyruvate Kinase (AID 945);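 note: 0% = DMSO only neutral control wells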
Summary of the method: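 Read-out: luminescence from PKLight stop/detection reagent, data normalized to DMSO. Reaction: 0.2 nM E451W LmPYK, 0.5 mM PEP, 0.1 mM ADP, pH 7.2, 1 h room temperature.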

[24] = target: Pyruvate kinase PKM (Homo sapiens) (UniProt P14618); test: qHTS Assay for Activators of Human Muscle Pyruvate Kinase (AID 954; active = well fitted curve in the direction sought with a large enough effect, not every such curve was filed as active;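 note: 0% = uninhibited enzyme and -100% = no enzyme or full thiadiazolimine inhibition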)
Summary of the method: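 Reaction: 0.1 nM purified PKM2 with 0.5 mM phosphoenolpyruvate and 0.1 mM ADP, room temperature, 1 h. Readout: luciferase-based ATP luminescence after stop reagent. Activators judged against a 0.3 nM enzyme column.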

[25] = target: Alpha-galactosidase (Coffea arabica) (UniProt Q42656); test: Counterscreen for Glucocerebrosidase Inhibitors: qHTS Assay for Coffee Bean alpha-Galactosidase at pH 4.5 (AID 957);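 note: plate controls were enzyme alone for no effect and no enzyme for full effect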
Summary of the method: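 Coffee bean enzyme (2 nM) with 80 uM 4-methylumbelliferyl alpha-D-galactopyranoside in 50 mM citric acid, 0.005% Tween-20, pH 4.5, 20 min at room temperature; compounds 0.7 nM–77 uM. Stopped at pH 10, fluorescence 365/440 nm; AC50 from Hill fits.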

[26] = target: Alpha-galactosidase A (Homo sapiens) (UniProt P06280); test: Counterscreen for Glucocerebrosidase Inhibitors: qHTS Assay for Human alpha-Galactosidase at pH 4.5 (AID 992); note: 0% is about no effect
Summary of the method: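 Concentration-response curves (0.7 nM to 77 uM final) were modeled with the Hill equation to give AC50. Reactions: 2 nM enzyme, 80 uM fluorogenic alpha-galactoside, pH 4.5 citric acid buffer, 20 min, room temperature.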

[27] = target: alpha-glucosidase (Oryza sativa, rice) (UniProt Q653V4); test: Counterscreen for Glucocerebrosidase Inhibitors: qHTS Assay for Rice alpha-Glucosidase at pH 5.0 (AID 997);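 note: 0% = full activity with enzyme and -100% = basal without enzyme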
Summary of the method: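 Rice alpha-glucosidase (4 nM final) with 400 uM 4-methylumbelliferyl-alpha-D-glucopyranoside in citrate buffer pH 5.0, 20 min at room temperature, stopped at pH 10; fluorescence 365/440 nm, compounds 0.7 nM–77 uM, AC50 from Hill fits.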

[28] = target: Alpha-galactosidase (Coffea arabica) (UniProt Q42656); test: Counterscreen for Glucocerebrosidase Inhibitors: qHTS Assay for Coffee Bean alpha-Galactosidase at pH 5.9 (AID 998);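 note: plate controls were uninhibited enzyme for no effect and no-enzyme basal signal for full effect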
Summary of the method: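 Compounds were titrated from 0.7 nM to 77 uM against green coffee bean alpha-galactosidase (2 nM) using 80 uM fluorogenic 4-methylumbelliferyl substrate. After 20 min at room temperature, reactions were stopped at pH 10 and read by fluorescence.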

[29] = qHTS Assay for Lipid Storage Modulators (AID 1519; calls by dose curve); details: Drosophila S3 cells, BODIPY lipid droplet/cell ratio, laser cytometry, cells loaded with oleic acid; for activity change, negative = inhibition: at 57.5 µM (top of the series)
Summary of the method: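 Cells seeded at 5,000 per well were treated with compounds over a concentration series and loaded with oleic acid (400 uM, as added). Lipid droplet fluorescence (488 nm excitation, 500-530 nm channel) was read by laser-scanning cytometry and normalized to 20 uM Triacsin C.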

[30] = measured here: cell count channel max response
[31] = measured here: lipid channel max response

Chain of Cytochrome P450 1A2 (Homo sapiens) (P05177 whole entry, looked up): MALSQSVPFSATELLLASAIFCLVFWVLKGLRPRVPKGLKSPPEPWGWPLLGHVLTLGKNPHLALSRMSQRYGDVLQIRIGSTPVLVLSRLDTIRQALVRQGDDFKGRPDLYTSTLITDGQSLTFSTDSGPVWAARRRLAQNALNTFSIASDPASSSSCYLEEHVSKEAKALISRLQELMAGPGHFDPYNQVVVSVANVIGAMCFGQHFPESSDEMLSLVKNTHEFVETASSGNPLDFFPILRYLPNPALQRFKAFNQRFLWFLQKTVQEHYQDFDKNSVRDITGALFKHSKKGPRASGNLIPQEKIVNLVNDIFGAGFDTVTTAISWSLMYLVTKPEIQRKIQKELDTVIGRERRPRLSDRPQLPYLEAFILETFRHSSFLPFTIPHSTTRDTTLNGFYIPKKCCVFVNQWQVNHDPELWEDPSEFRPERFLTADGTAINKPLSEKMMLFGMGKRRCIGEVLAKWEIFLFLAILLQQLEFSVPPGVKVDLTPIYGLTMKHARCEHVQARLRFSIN
Chain of DNA dC->dU-editing enzyme APOBEC-3G (Homo sapiens) (Q9HC16 whole entry, looked up): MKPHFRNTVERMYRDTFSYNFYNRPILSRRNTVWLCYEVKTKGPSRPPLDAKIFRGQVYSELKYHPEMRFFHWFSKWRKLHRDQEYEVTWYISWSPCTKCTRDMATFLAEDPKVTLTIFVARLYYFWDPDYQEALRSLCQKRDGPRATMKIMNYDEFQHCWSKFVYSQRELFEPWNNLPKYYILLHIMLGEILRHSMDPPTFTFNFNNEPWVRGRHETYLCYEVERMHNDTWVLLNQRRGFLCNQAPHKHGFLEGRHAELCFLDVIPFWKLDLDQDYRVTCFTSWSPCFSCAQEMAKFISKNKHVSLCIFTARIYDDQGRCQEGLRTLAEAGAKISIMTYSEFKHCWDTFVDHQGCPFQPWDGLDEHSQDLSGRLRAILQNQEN
Chain of Glucocorticoid receptor (Homo sapiens) (P04150 whole entry, looked up, the tested form may be a part): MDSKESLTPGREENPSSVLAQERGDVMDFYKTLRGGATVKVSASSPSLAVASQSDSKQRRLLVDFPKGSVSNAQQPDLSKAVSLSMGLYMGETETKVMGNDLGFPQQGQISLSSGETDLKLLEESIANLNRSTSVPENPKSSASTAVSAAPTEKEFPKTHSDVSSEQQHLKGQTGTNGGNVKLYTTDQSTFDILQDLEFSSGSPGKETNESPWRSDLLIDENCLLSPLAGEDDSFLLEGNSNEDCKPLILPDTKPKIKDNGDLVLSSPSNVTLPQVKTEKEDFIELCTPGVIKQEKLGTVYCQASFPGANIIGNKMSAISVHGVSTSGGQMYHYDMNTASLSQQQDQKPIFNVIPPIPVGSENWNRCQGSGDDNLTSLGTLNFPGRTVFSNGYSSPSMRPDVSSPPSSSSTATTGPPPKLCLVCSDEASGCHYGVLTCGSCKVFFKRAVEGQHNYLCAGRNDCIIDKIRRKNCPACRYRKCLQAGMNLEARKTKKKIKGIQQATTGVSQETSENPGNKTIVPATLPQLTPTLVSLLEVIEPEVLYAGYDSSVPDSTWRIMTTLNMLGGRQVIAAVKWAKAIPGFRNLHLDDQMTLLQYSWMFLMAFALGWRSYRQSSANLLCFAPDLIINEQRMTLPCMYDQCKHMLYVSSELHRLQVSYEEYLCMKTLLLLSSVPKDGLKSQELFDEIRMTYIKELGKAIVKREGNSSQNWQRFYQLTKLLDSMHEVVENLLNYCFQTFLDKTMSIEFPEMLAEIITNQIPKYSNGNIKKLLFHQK
Chain of Ubiquitin carboxyl-terminal hydrolase 1 (Homo sapiens) (O94782 whole entry, looked up): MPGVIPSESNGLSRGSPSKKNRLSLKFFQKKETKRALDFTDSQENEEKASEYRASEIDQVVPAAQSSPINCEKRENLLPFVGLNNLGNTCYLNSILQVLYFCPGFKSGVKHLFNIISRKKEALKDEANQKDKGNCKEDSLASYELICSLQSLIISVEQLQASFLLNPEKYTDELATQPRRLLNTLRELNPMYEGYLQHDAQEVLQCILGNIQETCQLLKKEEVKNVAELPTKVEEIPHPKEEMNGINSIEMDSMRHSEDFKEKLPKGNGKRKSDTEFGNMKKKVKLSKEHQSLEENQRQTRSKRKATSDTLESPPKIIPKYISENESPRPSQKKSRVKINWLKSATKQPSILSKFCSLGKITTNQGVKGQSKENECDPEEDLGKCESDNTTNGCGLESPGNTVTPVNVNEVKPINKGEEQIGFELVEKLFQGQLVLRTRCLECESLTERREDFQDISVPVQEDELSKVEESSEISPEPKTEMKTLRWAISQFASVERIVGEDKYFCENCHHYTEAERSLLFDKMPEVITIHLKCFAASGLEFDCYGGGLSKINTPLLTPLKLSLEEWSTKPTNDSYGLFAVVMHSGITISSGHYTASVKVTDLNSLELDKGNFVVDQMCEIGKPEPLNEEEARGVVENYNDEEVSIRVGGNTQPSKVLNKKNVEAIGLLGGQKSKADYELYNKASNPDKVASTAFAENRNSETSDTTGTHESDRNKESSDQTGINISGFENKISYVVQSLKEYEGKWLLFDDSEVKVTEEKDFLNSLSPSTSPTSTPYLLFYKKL
Chain of Alpha-galactosidase (Coffea arabica) (Q42656 whole entry, looked up): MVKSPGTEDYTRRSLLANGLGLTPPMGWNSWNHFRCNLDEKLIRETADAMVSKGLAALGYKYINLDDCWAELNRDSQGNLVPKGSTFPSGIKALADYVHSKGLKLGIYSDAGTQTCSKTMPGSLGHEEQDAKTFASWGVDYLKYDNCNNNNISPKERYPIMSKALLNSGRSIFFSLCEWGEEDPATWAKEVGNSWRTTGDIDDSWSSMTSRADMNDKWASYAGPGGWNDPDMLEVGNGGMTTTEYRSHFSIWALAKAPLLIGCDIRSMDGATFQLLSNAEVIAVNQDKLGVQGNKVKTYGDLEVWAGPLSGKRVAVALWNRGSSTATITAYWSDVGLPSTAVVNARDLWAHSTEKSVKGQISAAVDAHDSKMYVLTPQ
Chain of Cytochrome P450 3A4 (Homo sapiens) (P08684 whole entry, looked up): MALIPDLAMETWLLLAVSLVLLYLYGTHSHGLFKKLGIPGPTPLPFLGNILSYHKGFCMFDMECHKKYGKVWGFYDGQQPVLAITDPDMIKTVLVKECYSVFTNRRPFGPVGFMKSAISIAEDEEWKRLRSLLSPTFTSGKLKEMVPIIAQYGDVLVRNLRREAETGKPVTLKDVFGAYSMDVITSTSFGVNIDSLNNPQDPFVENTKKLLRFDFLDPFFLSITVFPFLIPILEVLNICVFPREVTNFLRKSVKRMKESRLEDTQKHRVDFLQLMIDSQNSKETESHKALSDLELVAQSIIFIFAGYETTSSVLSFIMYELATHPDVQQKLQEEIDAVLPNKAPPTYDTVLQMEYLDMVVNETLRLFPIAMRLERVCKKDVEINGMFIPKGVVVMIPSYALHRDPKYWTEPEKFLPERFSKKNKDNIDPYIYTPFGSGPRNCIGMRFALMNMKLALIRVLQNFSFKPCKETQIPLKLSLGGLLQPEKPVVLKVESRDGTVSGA
Chain of Cytochrome P450 2D6 (Homo sapiens) (P10635 whole entry, looked up): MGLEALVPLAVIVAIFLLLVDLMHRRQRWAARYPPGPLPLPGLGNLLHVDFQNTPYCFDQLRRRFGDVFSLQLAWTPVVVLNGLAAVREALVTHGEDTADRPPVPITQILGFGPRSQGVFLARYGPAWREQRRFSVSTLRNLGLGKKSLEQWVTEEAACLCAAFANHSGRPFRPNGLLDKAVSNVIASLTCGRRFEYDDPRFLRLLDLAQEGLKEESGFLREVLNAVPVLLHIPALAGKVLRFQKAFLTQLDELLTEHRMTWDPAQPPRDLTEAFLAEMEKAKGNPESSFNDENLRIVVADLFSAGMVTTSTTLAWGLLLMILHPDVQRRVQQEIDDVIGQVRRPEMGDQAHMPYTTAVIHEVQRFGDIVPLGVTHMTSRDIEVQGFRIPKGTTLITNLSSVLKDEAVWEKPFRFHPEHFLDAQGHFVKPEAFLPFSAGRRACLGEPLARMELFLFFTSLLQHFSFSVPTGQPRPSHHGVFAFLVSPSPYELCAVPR
Chain of Muscarinic acetylcholine receptor M1 (Rattus norvegicus) (P08482 whole entry, looked up): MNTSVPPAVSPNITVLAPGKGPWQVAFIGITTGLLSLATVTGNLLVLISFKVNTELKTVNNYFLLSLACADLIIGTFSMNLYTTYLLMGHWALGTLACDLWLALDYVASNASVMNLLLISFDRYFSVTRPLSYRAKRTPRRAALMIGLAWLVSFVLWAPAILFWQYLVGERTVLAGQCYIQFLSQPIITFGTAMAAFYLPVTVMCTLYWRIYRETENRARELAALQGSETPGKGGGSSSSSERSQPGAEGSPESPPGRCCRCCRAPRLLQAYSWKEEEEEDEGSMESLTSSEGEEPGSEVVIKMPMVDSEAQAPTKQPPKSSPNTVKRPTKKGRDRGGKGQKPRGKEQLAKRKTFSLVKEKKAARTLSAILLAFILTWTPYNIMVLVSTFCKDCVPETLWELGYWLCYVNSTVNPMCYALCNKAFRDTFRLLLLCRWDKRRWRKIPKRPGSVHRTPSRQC
Chain of Cytochrome P450 2C9 (Homo sapiens) (P11712 whole entry, looked up): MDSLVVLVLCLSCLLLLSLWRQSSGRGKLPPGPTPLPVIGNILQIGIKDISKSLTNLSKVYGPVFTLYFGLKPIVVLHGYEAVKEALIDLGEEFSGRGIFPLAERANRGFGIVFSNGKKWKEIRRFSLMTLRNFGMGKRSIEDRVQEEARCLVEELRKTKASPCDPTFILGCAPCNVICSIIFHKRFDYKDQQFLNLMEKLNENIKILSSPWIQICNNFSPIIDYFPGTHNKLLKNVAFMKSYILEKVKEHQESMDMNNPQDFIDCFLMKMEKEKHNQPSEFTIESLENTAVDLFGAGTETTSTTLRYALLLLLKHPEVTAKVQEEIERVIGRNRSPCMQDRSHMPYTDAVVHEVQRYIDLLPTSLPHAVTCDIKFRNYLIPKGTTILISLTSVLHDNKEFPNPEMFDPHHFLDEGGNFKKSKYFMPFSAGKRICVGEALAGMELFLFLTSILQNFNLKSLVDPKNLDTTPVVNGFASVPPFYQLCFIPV

COC(=O)C1(C)C2CC(C)C(c3ccccc32)N1C(=O)C(F)(F)F (stereo not drawn)
inactive: outcome [1] | outcome [2] | Potency [3] | outcome [4]

COC(=O)[C@@]1(C=C[C@@H](C)[C@H](OC)c2ccccc2Br)[C@@H]2Oc3ccccc3[C@@H]21
inactive: outcome [1] | outcome [2] | Potency [3] | outcome [4]

CCOC(=O)[C@@]12C3[C@@H](CCN3C(=O)N[C@@H]1c1ccccc1)[C@@H]2C (stereo partly drawn)
inactive: outcome [1] | outcome [2] | Potency [3] | outcome [4]

C[C@@H]1O[C@H](O[C@@H]2C[C@@H](O)[C@]3(CO)[C@H]4[C@H](O)C[C@]5(C)[C@@H](C6=CC(=O)OC6)CC[C@@]5(O)[C@@H]4CC[C@]3(O)C2)[C@@H](O)[C@H](O)[C@H]1O
inactive: outcome [5] | Potency [7] | Potency [8] | Potency [9]
active: Potency [6] 0.0501 µM

N[C@H](C(=O)O)c1cc(=O)[nH]o1
-3.07%: max response [29, 30]
-3.59%: max response [29, 31]
inactive: outcome [10] | Potency [11] | activity change, negative = inhibition [12] 2.26% | Potency [13] > 46 µM | Potency [14] > 46 µM | outcome [5] | Potency [15] | outcome [16] | Potency [17] | Potency [18] | Potency [6] | Potency [19] | outcome [20] | Potency [21] | Potency [22] | outcome [23] | outcome [24] | outcome [25] | outcome [26] | outcome [27] | outcome [28] | activity change, negative = inhibition [29] 3.47% | Potency [8]

CCOC(=O)[C@]12C[C@]3(C)CCN(C(=O)N[C@@H]1c1ccccc1)[C@@H]32
inactive: outcome [1] | outcome [2] | Potency [3] | outcome [4]

CC(=O)[C@]12C[C@@H]3CCN(C(=O)N[C@@H]1c1ccccc1)[C@@]32C
inactive: outcome [4]

C=C1[C@@H]2CCN3C(=O)N[C@@H](c4ccccc4)[C@@]1(C(=O)OCC)C23 (stereo partly drawn)
inactive: outcome [1] | outcome [2] | Potency [3] | outcome [4]

COC(=O)C1=C2CCO[C@H]2[C@@H]2[C@@H](C)[C@H](OC)c3ccccc3[C@@H]12
inactive: outcome [1] | outcome [2] | Potency [3] | outcome [4]

CC(=O)[C@]12[C@H](c3ccccc3)[C@@H]3CCN(C(=O)N[C@H]1c1ccccc1)[C@@]32C
inactive: outcome [1] | Potency [3] | outcome [4]

O=C1Nc2ccccc2C2(CCN(CCc3ccc(C(F)(F)F)cc3)CC2)O1
inactive: Potency [18]

N[C@@H](Cn1ccc(=O)n(Cc2ccc(C(=O)O)cc2)c1=O)C(=O)O
-1.53%: max response [29, 30]
-1.3%: max response [29, 31]
inactive: Potency [11] | Potency [13] > 46 µM | Potency [14] > 46 µM | outcome [5] | activity change, negative = inhibition [29] 0.903% | Potency [7] | Potency [8]
